Measurements taken from the supplement of paper PMC13380429.

Tested on: Vero E6 infected with SARS-CoV-2
Assay: inhibition of SARS-CoV-2 cytopathic effect; higher = more antiviral protection, active = above 15
Details: 48 h

Measured: inhibition of SARS-CoV-2 cytopathic effect

CC1(C)C(/C=C/C=C/C=C/C=C2\N(CCCCS(=O)(=O)O)c3ccc4ccccc4c3C2(C)C)=[N+](CCCCS(=O)(=O)[O-])c2ccc3ccccc3c21 [indocyanine-green]
inactive: 1 nM -0.13% | 8.33 nM 1.53% | 100 nM 0.85% | 833.33 nM 1.22% | 10000 nM 0.23%

N[C@@H](C(=O)O)c1ccc(C(=O)O)c(O)c1 (racemic) [4-carboxy-3-hydroxyphenylglycine-(RS)]
inactive: 1 nM -0.15% | 8.33 nM -0.33% | 100 nM 0.94% | 833.33 nM -0.355% | 10000 nM -0.565%

COc1ccc(OC)c2c(=S)c3ccccc3[nH]c12
inactive: 1 nM 2.65% | 8.33 nM 4.64% | 100 nM 1.38% | 833.33 nM 1.44% | 10000 nM 2.75%

Cc1cc(O)c(C(=O)N[C@@H](C(=O)N[C@@H]2C(=O)N3C(C(=O)O)=C(CSc4nnnn4C)CS[C@H]23)c2ccc(O)cc2)cn1 [cefpiramide]
inactive: 1 nM -0.65% | 8.33 nM -0.72% | 100 nM 0.85% | 833.33 nM 2.35% | 10000 nM 3.6%

COc1cc(N)cn[n+]1-c1ccccc1 [amezinium]
inactive: 1 nM -1.03% | 8.33 nM -0.58% | 100 nM 0.21% | 833.33 nM 0.15% | 10000 nM -1.56%

COC(=O)Nc1ccc(-c2nc(N3CCOCC3)c3cnn(C4CCN(C(=O)OC)CC4)c3n2)cc1
inactive: 1 nM 1.39% | 8.33 nM 1.76% | 100 nM 4.01% | 833.33 nM 0.99% | 10000 nM 2.63%

COC(=O)C1=CCCN(C)C1 [arecoline]
inactive: 1 nM 1.27% | 8.33 nM 1.95% | 100 nM -1.54% | 833.33 nM -1.35% | 10000 nM 1.15%

Oc1ccc(C2CNCCc3c2cc(O)c(O)c3Cl)cc1 (stereo not given) [fenoldopam]
inactive: 1 nM 5.49% | 8.33 nM 1.3% | 100 nM 4.35% | 833.33 nM 0.98% | 10000 nM -5.61%

C=CCN1C[C@H](C)N([C@H](c2ccc(C(=O)N(CC)CC)cc2)c2cccc(OC)c2)C[C@H]1C
inactive: 1 nM -0.66% | 8.33 nM 1.28% | 100 nM 1.71% | 833.33 nM -0.17% | 10000 nM -1.85%

CSCC1CN(/N=C/c2ccc([N+](=O)[O-])o2)C(=O)O1 (stereo not given) [inimur]
inactive: 1 nM -1.14% | 8.33 nM -0.35% | 100 nM 2.9% | 833.33 nM 1.93% | 10000 nM 0.52%

CC#CC(=O)N1CCC[C@H]1c1nc(-c2ccc(C(=O)Nc3ccccn3)cc2)c2c(N)nccn12 [acalabrutinib]
inactive: 1 nM 2.14% | 8.33 nM -0.44% | 100 nM 0.31% | 833.33 nM -0.11% | 10000 nM -0.34%

C#CCN[C@@H]1CCc2ccccc21 [rasagiline]
inactive: 1 nM 0.63% | 8.33 nM -1.47% | 100 nM -1.63% | 833.33 nM -1.24% | 10000 nM -0.6%

CC[C@]1(O)C[C@H]2CN(CCc3c([nH]c4ccccc34)[C@@](C(=O)OC)(c3cc4c(cc3OC)N(C=O)[C@H]3[C@@](O)(C(=O)OC)[C@H](OC(C)=O)[C@]5(CC)C=CCN6CC[C@]43[C@@H]65)C2)C1 [Vincristine (sulfate)]
inactive: 1 nM -1.47% | 8.33 nM -1.12% | 100 nM 0.94% | 833.33 nM 0.14% | 10000 nM -0.29%

CC(=O)OCC(=O)[C@@]1(O)CC[C@H]2[C@@H]3CCC4=CC(=O)C=C[C@]4(C)[C@H]3[C@@H](O)C[C@@]21C [prednisolone-acetate]
inactive: 1 nM 0.64% | 8.33 nM 0.57% | 100 nM -0.58% | 833.33 nM -0.51% | 10000 nM 0.26%

O=S(=O)(c1ccccc1)N(CC(F)(F)F)c1ccc(C(O)(C(F)(F)F)C(F)(F)F)cc1
inactive: 1 nM 1.99% | 8.33 nM 0.95% | 100 nM -0.31% | 833.33 nM 2.71% | 10000 nM -0.14%

Nc1ccn([C@@H]2O[C@H](CO)[C@@H](O)[C@@H]2O)c(=O)n1 [cytarabine]
inactive: 1 nM -0.13% | 8.33 nM 2.91% | 100 nM 2.21% | 833.33 nM -1% | 10000 nM -2.58%

COc1ccc2nc3cc(Cl)ccc3c(Nc3cc(CN4CCCC4)c(O)c(CN4CCCC4)c3)c2n1 [pyronaridine]
inactive: 1 nM 3.08% | 8.33 nM 4.56% | 100 nM 8.6% | 833.33 nM 3.79% | 10000 nM -18.6%
